# Measurements as given in PubChem BioAssay (NCATS).
# Inconclusive results are not listed. Unmarked numbers belong to inactive results. Active and inactive are the calls of the source. Calls come from the whole dose curve; as a rule, active = well fitted inhibition curve with a large enough effect; inconclusive = small, poorly fitted or top-dose-only effect; inactive = flat fitted curve, though single readings scatter.
# Key:
# [1] = qHTS profiling for inhibitors of Plasmodium falciparum proliferation (AID 504749); note: nearly all actives have a fitted effect of over 60% in size;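 for activity, negative = inhibition: 0% = DMSO vehicle and full inhibition = artemisinin control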; conditions: P. falciparum in erythrocytes, SYBR Green DNA, 72 h
# Procedure, shortened: (§1)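 Parasite proliferation within erythrocytes, 72 h exposure. Endpoint: SYBR Green I fluorescence after overnight lysis at room temperature. Controls: 0.29 uM artemisinin, DMSO.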
# 3D7 = experiment: as above; conditions: P. falciparum in erythrocytes, SYBR Green DNA, 72 h; series mostly up to 28.7 µM
# Procedure, shortened: as §1
# 7G8 = experiment: as above; conditions: P. falciparum in erythrocytes, SYBR Green DNA, 72 h; series mostly up to 28.7 µM
# Procedure, shortened: as §1
# [2] = at 28.7 µM (top of the series), parasite line A
# [3] = at 28.7 µM (top of the series), parasite line B
# [4] = at 12.8 µM (top of the series), parasite line A
# [5] = at 12.8 µM (top of the series), parasite line B
# Potency is the fitted concentration of half-maximal effect.
structure (smiles),measurement,setting,value
CCCCCCCCCCCCCCCCCC[N+](C)(C)CCC[Si](OC)(OC)OC,"activity, negative = inhibition",[1]; [2],12.9%
same,Potency,3D7,inactive
same,Potency,7G8,inactive
OC1OC[C@@H](O)[C@H](O)[C@@H]1O (stereo not given in full),"activity, negative = inhibition",[1]; [2],-2.48%
same,Potency,3D7,inactive
same,Potency,7G8,inactive
CC(=O)Oc1cccc2c1C(=O)c1c(OC(C)=O)cc(C(=O)O)cc1C2=O,"activity, negative = inhibition",[1]; [3],-5.47%
same,Potency,3D7,inactive
same,Potency,7G8,inactive
CCCOC(=O)c1ccccc1O,"activity, negative = inhibition",[1]; [2],3.1%
same,"activity, negative = inhibition",[1]; [3],6.22%
same,Potency,3D7,inactive
same,Potency,7G8,inactive
O=C1NCCN1c1ncc([N+](=O)[O-])s1,"activity, negative = inhibition",[1]; [4],-20%
same,"activity, negative = inhibition",[1]; [5],-14.4%
same,Potency,3D7,inactive
same,Potency,7G8,inactive
CC12CCC(C1)C(C)(C)C2=O (stereo not given),"activity, negative = inhibition",[1]; [2],8.34%
same,"activity, negative = inhibition",[1]; [3],10.9%
same,Potency,3D7,inactive
same,Potency,7G8,inactive
O.O.O.O.O.O.O.O=S(=O)([O-])[O-].[Co+2],Potency,[1]; parasite line A,11.2 µM (active)
same,Potency,[1]; parasite line B,8.91 µM (active)
same,Potency,7G8,2.82 µM (active)
CC1=C(/C=C/C(C)=C/C=C/C(C)=C/C(=O)Oc2c(C)c(C)c3c(c2C)CC[C@@](C)(CCC[C@H](C)CCC[C@H](C)CCCC(C)C)O3)C(C)(C)CCC1,"activity, negative = inhibition",[1]; [2],5.64%
same,"activity, negative = inhibition",[1]; [3],7.26%
same,Potency,3D7,inactive
same,Potency,7G8,inactive
NC(N)=NCC1COc2ccccc2O1 (stereo not given),Potency,3D7,inactive
CCN(CC)CCC(=O)N1c2ccccc2Sc2ccc(Cl)cc21,Potency,7G8,8.91 µM (active)
CC[C@H]1OC(=O)[C@H](C)[C@@H](O[C@H]2C[C@@](C)(OC)[C@@H](O)[C@H](C)O2)C(C)[C@@H](O[C@@H]2O[C@H](C)C[C@H](N(C)C)[C@@H]2O)[C@](C)(OC)C[C@@H](C)C(=O)[C@H](C)[C@@H](O)[C@]1(C)O (stereo not given in full),Potency,7G8,inactive
Cn1cc(NC(=O)c2cc(NC(=O)c3cc(NC=O)cn3C)cn2C)cc1C(=O)NCCC(=N)N,Potency,[1]; parasite line A,8.91 µM (active)
same,Potency,[1]; parasite line B,11.2 µM (active)
same,Potency,3D7,10 µM (active)
same,Potency,7G8,0.316 µM (active)
CC(C)NCC(O)COc1ccccc1-n1cccc1 (stereo not given),"activity, negative = inhibition",[1]; [2],18.2%
same,"activity, negative = inhibition",[1]; [3],-1.41%
same,Potency,3D7,inactive
same,Potency,7G8,7.08 µM (active)
CCCCCCCCCCCCCCCCOCCOCCOCCOCCOCCOCCOCCOCCOCCOCCOCCOCCOCCOCCOCCOCCOCCOCCOCCOCCO,Potency,[1]; parasite line A,15.8 µM (active)
same,Potency,7G8,5.62 µM (active)
OB(O)O,"activity, negative = inhibition",[1]; [2],8.7%
same,"activity, negative = inhibition",[1]; [3],9.31%
same,Potency,3D7,inactive
same,Potency,7G8,inactive
NCC[C@H](O)C(=O)N[C@@H]1C[C@H](N)[C@@H](O[C@H]2O[C@H](CN)[C@@H](O)[C@H](O)[C@H]2O)[C@H](O)[C@H]1O[C@H]1O[C@H](CO)[C@@H](O)[C@H](N)[C@H]1O,"activity, negative = inhibition",[1]; [2],2.54%
same,"activity, negative = inhibition",[1]; [3],0.715%
same,Potency,3D7,inactive
same,Potency,7G8,inactive
O=c1n(CC2CO2)c(=O)n(CC2CO2)c(=O)n1CC1CO1 (stereo not given),"activity, negative = inhibition",[1]; [3],-29.5%
same,Potency,7G8,12.6 µM (active)
CC(C)CCCCCCc1ccc(O)cc1,"activity, negative = inhibition",[1]; [3],-29%
same,Potency,3D7,inactive
same,Potency,7G8,8.91 µM (active)
OC/C=C/c1ccccc1,"activity, negative = inhibition",[1]; [2],-0.356%
same,Potency,3D7,inactive
same,Potency,7G8,inactive
CN(C)C(=O)CCSC(SCCC(=O)O)c1cccc(/C=C/c2ccc3ccc(Cl)cc3n2)c1 (stereo not given),Potency,7G8,8.91 µM (active)
CC(C)=CCC/C(C)=C/CC/C(C)=C/CC/C=C(\C)CC/C=C(\C)CCC=C(C)C,"activity, negative = inhibition",[1]; [2],0.919%
same,"activity, negative = inhibition",[1]; [3],12.5%
same,Potency,3D7,inactive
same,Potency,7G8,inactive
COc1cc(S(C)=O)ccc1-c1nc2ncccc2[nH]1 (stereo not given),"activity, negative = inhibition",[1]; [2],6.38%
same,"activity, negative = inhibition",[1]; [3],-9.68%
same,Potency,3D7,inactive
same,Potency,7G8,inactive
Cn1c(O)c(N=NC(N)=S)c2ccccc21,Potency,7G8,12.6 µM (active)
CC(=O)Oc1cc(C(F)(F)F)ccc1C(=O)O,"activity, negative = inhibition",[1]; [4],7.13%
same,"activity, negative = inhibition",[1]; [5],12.5%
same,Potency,3D7,inactive
same,Potency,7G8,inactive
S=C=Nc1ccc(N=C=S)cc1,"activity, negative = inhibition",[1]; [2],10.9%
same,"activity, negative = inhibition",[1]; [3],0.756%
same,Potency,3D7,inactive
same,Potency,7G8,inactive
